# Bioassay records: PubChem, National Center for Advancing Translational Sciences (NCATS)
# KCNH2 3.1 block: blocks the human KCNH2 3.1 channel isoform | activity change, % (tested at about 1.8 µM) | AID 720553 | U2OS KCNH2 3.1, thallium flux FluxOr; hits give low values | actives 0.95% (n = 340,000);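 active = maximum activity change below -70%; inconclusive = maximum activity change from -70% to -50%; inactive = maximum activity change above -50%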;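 note: thallium influx rate constant from kinetic fluorescence after stimulation buffer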
#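 Thallium flux via FluxOr fluorescence (Red40 quencher, 45 min loading) in U2OS cells virally expressing the KCNH2 3.1 isoform (1.77 x 10^8 /mL virus, overnight at 37 C). Rate constants from 2-min kinetic reads post-stimulation, normalised to positive and negative controls.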
# PGK inhibitor: T. brucei PGK inhibition | actives 0.043% (n = 380,000) | PGK/GAPDH coupled, Kinase-Glo luminescence, 60 min | Potency, µM (doses to about 57.5 µM), for the others: at the top dose activity change, negative = inhibition, hits mostly inhibitors; note: potency is the fitted concentration of half-maximal effect; nearly all actives have a fitted effect of over 60% in size
#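 Luminescent ATP detection (Kinase-Glo Plus) follows a 60-minute room-temperature incubation, with wells lacking PGK as controls. Buffer: 100 mM TEA (pH 7.6), 5 mM MgCl2, 0.01% Tween-20. Coupling enzyme GAPDH (100 nM final) supplies unstable 1,3-BPG in-well.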
# KAT2A inh: blocks human GCN5L2 histone acetyltransferase; GCN5L2 HAT assay, ThioGlo1 CoA-SH fluorescence; actives 0.21% (n = 390,000); Potency, µM (titrated, usually from 58.9 µM), inactives show top-dose activity change, negative = inhibition, most hits filed as inhibitors; note: potency is the fitted concentration of half-maximal effect
#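 Compounds, pin-transferred from DMSO stocks, meet 20nM GCN5L2 for 15 min before the reaction begins with H3(1-25) peptide (75uM) and acetyl-CoA (70uM). Thiol-reactive ThioGlo1 reports CoA release over 20 min at room temperature.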
# KCNH2 WT inh: KCNH2 (human, wildtype) channel inhibition; actives 0.37% (n = 340,000); U2OS, BacMam KCNH2, thallium flux FluxOr; hits give low values; activity change, % at 1.84 µM; AID 720551;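 active = maximum activity change below -70%; inconclusive = maximum activity change between -70% and -50%; inactive = maximum activity change above -50%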
#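 U2OS cells were transduced with wild-type KCNH2 virus (2.03 x 10^8 / mL) for 4 h at room temperature, then cultured overnight at 37 C. Thallium flux was read with FluxOr dye. Rate constants were normalized to DMSO controls.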
# Pin1 inhibitor: inhibitors of human Pin1; Q13526; Pin1 FP peptide displacement, HiFluor488, 10 min; Potency, µM (top dose mostly 115 µM), inactives show at the highest dose activity, negative = inhibition, actives largely listed as inhibitors; actives 0.009% (n = 390,000); active = well fitted inhibition curve with a large enough effect in the polarisation, with a control signal flat, not every such curve was filed as active; inconclusive = small, poorly fitted or top-dose-only effect, or effect the other way, or a change in a side signal; inactive = no such curve, though single readings can be large or run the other way; the % refers to the polarisation; note: potency is the fitted concentration of half-maximal effect
# RGS4 inhibitor: blocks human RGS4-accelerated GTP hydrolysis. AID 504845. actives 0.039% (n = 390,000). Potency, µM (series often up to 114 µM), inactives show top-dose activity change, negative = inhibition, most hits filed as inhibitors. P49798. Transcreener GDP fluorescence polarization, RGS4-accelerated GTP hydrolysis; note: potency is the fitted concentration of half-maximal effect; nearly all actives have a fitted effect of over 75% in size
#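 MLSMR compounds (23 nl, pin-transferred) preincubated 10 min at room temperature with a 500nM (2x) first reagent, then RGS4 at 900nM (2x) plus Transcreener GDP mix added; fluorescence polarization (620/688 nm) read before and after 90 min at 30 °C.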
# Starred values were filed as active, the others as inactive; i = inactive; ? = inconclusive; nt = no result given; [ ] = dose if it differs, or a comment. Hits are enriched below; roughly 1.2% of the tested compounds scored in any of these assays. Unless noted, calls come from the whole dose curve; as a rule, active = well fitted curve in the direction sought with a large enough effect; inconclusive = small, poorly fitted or top-dose-only effect, or another doubt; inactive = no such curve, though single readings can be large; an effect the other way counts as inactive or inconclusive. % is set by controls: 0 for no effect and ±100 for the full control effect.
SMILES,KCNH2 3.1 block,PGK inhibitor,KAT2A inh,KCNH2 WT inh,Pin1 inhibitor,RGS4 inhibitor
CCCn1c(=O)c2sccc2n2c(CCCC(=O)NC3CCC(C)CC3)nnc12 (configuration not stated),nt,-14%,-4%,nt,6%,-3%
CCOc1ccccc1CN1CCN(Cc2[nH]c3ccccc3c2C)CC1CCO (configuration not stated),-74*,1%,-3%,-18,-7%,15%
N#Cc1ccc(OCC(O)CN2CCC(C(O)(c3ccccc3)c3ccccc3)CC2)cc1 (configuration not stated),-120*,-4%,-3%,-144*,-9%,20%
CN1CCN(c2nc(NCCOC34CC5CC(CC(C5)C3)C4)nc(OCC(F)(F)F)n2)CC1,-71*,8%,-11%,24,3%,4%
N#Cc1ccc(-c2ccc(OCC(O)CN3CCOCC3)cc2)cc1 (configuration not stated),-11,9%,-1%,0,-2%,-21%[11.4 µM]
CSc1ccc(CN(C)C(=O)c2cccc(S(=O)(=O)N3CCN(Cc4ccccc4)CC3)c2)cc1,-7,-3%,-9%,-122*,13%,-26%
COc1ccc(C(=O)N/C(=C\c2ccc(-c3cccc([N+](=O)[O-])c3)o2)C(=O)NCCCN2CCOCC2)cc1,-6,i,nt,8,nt,nt
COc1cc(C2CC(=O)Nc3c2c(=O)n(C)c2ncnn32)cc(OC)c1OC (configuration not stated),nt,-17%,-4%,nt,0%,-5%
Cc1ccc(NC(=O)c2oc3c(c2C)-c2[nH]ncc2CC3)c(Cl)c1,nt,-2%,-4%,nt,0%,-1%
CCC(=O)Nc1cccc(-c2nnc(SCC(=O)c3ccccc3)n2C)c1,-91*,-9%,-1%,0,-1%,-25%[56.9 µM]
Nc1ncnc2c1ncn2[C@@H]1O[C@H](COP(=O)(O)OP(=O)(O)O)[C@@H](O)[C@H]1O,nt,nt,3%,nt,nt,?
OCC1(CCc2ccccc2)CCN(Cc2cc(Cl)ccc2O)CC1,-17,i,1%,10,-1%,-21%
C#Cc1nc(Nc2cccc(Cl)c2)nc(NC2CCCC2)n1,nt,nt,nt,nt,7%,nt
CSc1ccc(CN2CCC(n3nccc3NC(=O)CCCc3ccccc3)CC2)cc1,-114*,-3%,-25%,-112*,-2%,21%[11.4 µM]
N#Cc1ccc(CN2CCN(CC(=O)NCCc3ccc(Cl)cc3Cl)CC2)cc1,-80*,-9%,-2%,-79*,8%,-29%
Cc1ccc(C2=NS(=O)(=O)N(C)C(C(=O)N3CCOCC3)=C2)cc1,1,-6%,10µM*,0,-3%,-13%
COCCNC(=O)C1CCN(S(=O)(=O)N2CCC3(CC2)OCCO3)CC1,-200*,nt,4%,-8,-5%,1%
O=C(Nc1ccccc1O)c1cc(S(=O)(=O)N2CCCC2)ccc1Cl,nt,-7%,-8%,nt,3%,10%
c1ccc(COc2ccc(OCCCCN3CCCCC3)cc2)cc1,-97*,i,-4%,9,-3%,-9%
CCc1ccccc1S(=O)(=O)Cc1ccc(C(=O)NCCc2ccc(Cl)cc2)o1,nt,-8%,-16%,nt,13%,-6%
N#Cc1cccc(NC(=O)C2CCN(S(=O)(=O)c3ccc4[nH]c(=O)ccc4c3)CC2)c1,nt,-2%,-3%,nt,1%,11%
Cc1ccc(Nc2nc(N)nc(CN3CCc4ccccc4C3)n2)cc1,-79*,-7%,-1%,-12,5%,10%
CN(C(=O)c1cc([N+](=O)[O-])ccc1N1CCCC1)C1CCCCC1,-10,-6%,-17%,-16,1%,30%
Cc1ccc(NC(=O)c2ncn(CCCNCCCc3ccccc3)n2)cc1C,-91*,6%,nt,-80*,5%,16%
COc1cc(CC(=O)OCC(=O)c2ccc[nH]2)cc(OC)c1OC,5,8%,-2%,-5,21%,-4%
